This note sets out measurements from PubChem BioAssay (NCI).

The structures appear in SMILES notation. About 83,000 compounds went through this panel and 20% of them were active in at least one assay; those are over-represented in the sample as a whole.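 The test compound was applied at a single concentration to cells in 96-well plates for 48 hours, and percent growth was recorded.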 Values without a mark were called inactive. Calls of active or inactive are those of the source. Rule for the calls: active = growth percent below 10; inactive = the rest.

Among the test systems are NCI-H23 lung; NCI-H226 lung; NCI-H322M lung; HOP-62 NSCLC; NCI-H460 lung; HOP-92 NSCLC; NCI-H522 lung; A549/ATCC NSCLC; 786-0 renal; COLO 205 colon; DU-145 prostate; K-562 leukemia; MALME-3M melanoma; MDA-MB-231 breast; RXF 393 renal; SF-268 CNS; SF-295 CNS; SF-539 CNS; UACC-257 melanoma; M14 melanoma.
Assay in all cases: NCI-60 one-dose screen, 48 h (100 = growth as untreated, 0 = no growth, -100 = all killed)
Holding throughout (conditions): 10 µM unless noted

Take `O=C1OC(c2nc3ccccc3s2)=C/C1=C\c1ccc(O)cc1`: the growth with NCI-H23 lung is 98.9%; in the experiment with NCI-H226 lung it was 99.5%; in the experiment with NCI-H322M lung, 110%; with HOP-62 NSCLC, 91.8%; in the experiment on NCI-H460 lung it was 101%; with HOP-92 NSCLC it was 87.9%. Further, the growth with NCI-H522 lung was 91.4%; in the experiment with A549/ATCC NSCLC it was 109%; with 786-0 renal, 107%; in the experiment with COLO 205 colon it was 102%; in the experiment with DU-145 prostate it was 111%; in the experiment with K-562 leukemia it was 102%. The growth in the experiment on MALME-3M melanoma is 100%; with MDA-MB-231 breast it was 87.2%; in the experiment with RXF 393 renal, 119%; in the experiment with SF-268 CNS it was 100%; with SF-295 CNS, 101%; in the experiment with SF-539 CNS it was 93%. In addition, the growth with UACC-257 melanoma was 114%; with M14 melanoma, 105%.

Consider `O=C(/C=C/c1c(Cl)nc2sccn12)c1nccs1`, for which the growth was 94.2% in the experiment on NCI-H23 lung; 83.4% in the experiment on NCI-H226 lung; 104% in the experiment on NCI-H322M lung; 88.2% in the experiment on HOP-62 NSCLC; 92.7% with NCI-H460 lung; 63.8% with HOP-92 NSCLC. Also, the growth is 72.4% with NCI-H522 lung; 88% with A549/ATCC NSCLC; 102% with 786-0 renal; 112% with DU-145 prostate; 84.3% with K-562 leukemia; 108% in the experiment with MALME-3M melanoma. For the same molecule, the growth was 95.8% in the experiment with MDA-MB-231 breast; 70.7% in the experiment with RXF 393 renal; 84.8% in the experiment on SF-268 CNS; 110% with SF-295 CNS; 106% with SF-539 CNS; 81% with UACC-257 melanoma. The growth in the experiment on M14 melanoma is 93.9%.

As to `Cc1ccc(Cl)c(NS(=O)(=O)c2ccc(-c3cnc(C4CC4)o3)cc2)c1`, the growth is 36.2% in the experiment with NCI-H23 lung; 33.8% in the experiment with NCI-H226 lung; 44.4% with NCI-H322M lung; 42.7% in the experiment with HOP-62 NSCLC; 14.3% in the experiment with NCI-H460 lung; 73.9% in the experiment on HOP-92 NSCLC. Moreover, the growth is 3.84% (active) in the experiment on NCI-H522 lung; 26.5% in the experiment on A549/ATCC NSCLC; 27.8% in the experiment with 786-0 renal; -0.408% (active) with COLO 205 colon; 21.6% in the experiment with DU-145 prostate; 8.53% (active) in the experiment on K-562 leukemia. Moreover, the growth in the experiment on MALME-3M melanoma was 62.4%; in the experiment with MDA-MB-231 breast, 32.5%; with RXF 393 renal, 9.98% (active); in the experiment with SF-268 CNS, 56.2%; in the experiment with SF-295 CNS, 16.1%; with SF-539 CNS, -8.06% (active). For the same molecule, the growth in the experiment on UACC-257 melanoma was 67.8%; in the experiment with M14 melanoma, 2.07% (active).

Turning to `N=C1CCC(=N)c2c1c(O)c1ccccc1c2O`, the growth is 82.3% in the experiment with NCI-H23 lung; 87.3% with NCI-H226 lung; 93.1% in the experiment with NCI-H322M lung; 103% with HOP-62 NSCLC; 173% with NCI-H460 lung; 88.7% in the experiment with HOP-92 NSCLC. Also, the growth with NCI-H522 lung is 91.6%; in the experiment on A549/ATCC NSCLC it was 95.2%; in the experiment with 786-0 renal, 113%; with COLO 205 colon it was 114%; in the experiment with DU-145 prostate, 106%; with K-562 leukemia, 65.1%. Moreover, the growth is 135% with MALME-3M melanoma; 89.6% with MDA-MB-231 breast; 79.6% in the experiment with RXF 393 renal; 85.4% in the experiment on SF-268 CNS; 102% in the experiment with SF-295 CNS; 171% with SF-539 CNS. The growth in the experiment on UACC-257 melanoma was 101%; in the experiment on M14 melanoma, 118%.

In the case of `CCCCOc1nc2ccccc2cc1C1CNC(=O)c2ccccc2N1` (stereo unspecified), the growth in the experiment on NCI-H23 lung is 23.8%; with NCI-H226 lung, 0.702% (active); in the experiment on NCI-H322M lung, 47.2%; with HOP-62 NSCLC, 23%; in the experiment with NCI-H460 lung, 6.89% (active); in the experiment with HOP-92 NSCLC, 48.9%. In addition, the growth in the experiment on NCI-H522 lung was -13.6% (active); in the experiment on A549/ATCC NSCLC, 19.9%; in the experiment with 786-0 renal it was 26.2%; in the experiment on COLO 205 colon, 9.84% (active); in the experiment on DU-145 prostate, 10.7%; in the experiment with K-562 leukemia, 12.8%. Moreover, the growth with MALME-3M melanoma is 45.6%; in the experiment on MDA-MB-231 breast, 47.5%; in the experiment with RXF 393 renal it was -14.3% (active); in the experiment with SF-268 CNS it was 43.6%; in the experiment on SF-295 CNS it was -5.68% (active); in the experiment on SF-539 CNS it was -25.5% (active). Further, the figures for the growth in the experiment with UACC-257 melanoma and in the experiment with M14 melanoma were 57.2% and -23.1% (active), respectively.

On to `COc1ccc(CNC(=O)C(O)C(Cc2ccccc2)NC(=O)c2[nH]c3ccccc3c(=O)c2C)cc1OC` (stereo unspecified), for which the growth was 102% with NCI-H23 lung; 98.1% in the experiment on NCI-H226 lung; 104% in the experiment on NCI-H322M lung; 102% with HOP-62 NSCLC; 103% with NCI-H460 lung; 110% in the experiment with HOP-92 NSCLC. For the same molecule, the growth in the experiment on NCI-H522 lung is 93%; in the experiment on A549/ATCC NSCLC, 103%; in the experiment with 786-0 renal, 101%; with DU-145 prostate it was 113%; with K-562 leukemia, 102%; in the experiment on MALME-3M melanoma it was 111%. The growth with MDA-MB-231 breast is 103%; in the experiment on RXF 393 renal it was 111%; in the experiment on SF-268 CNS, 102%; in the experiment with SF-295 CNS, 99.7%; in the experiment with SF-539 CNS, 107%; in the experiment on UACC-257 melanoma, 105%. Also, the growth in the experiment on M14 melanoma is 106%.

As to `Cc1cc(O)c(C2=NN(c3ccc(S(N)(=O)=O)cc3)C(c3ccccc3Cl)C2)cc1Cl` (stereo unspecified), the growth in the experiment with NCI-H23 lung was 2.15% (active); in the experiment on NCI-H226 lung, 38.7%; with NCI-H322M lung it was 48.3%; in the experiment on HOP-62 NSCLC it was -6.9% (active); in the experiment with NCI-H460 lung, -36.2% (active); in the experiment on HOP-92 NSCLC it was 38.5%. Besides, the growth in the experiment with NCI-H522 lung was -56.1% (active); in the experiment on A549/ATCC NSCLC, 13%; in the experiment with 786-0 renal, -66.3% (active); in the experiment on DU-145 prostate, 4.85% (active); with K-562 leukemia, -18% (active); with MALME-3M melanoma it was 34.9%. The growth in the experiment on MDA-MB-231 breast was 20%; in the experiment with RXF 393 renal it was -11.7% (active); in the experiment on SF-268 CNS it was 11.6%; in the experiment on SF-295 CNS, 63%; in the experiment with SF-539 CNS, 41.9%; in the experiment on UACC-257 melanoma, 65.2%. For the same molecule, the growth in the experiment on M14 melanoma was -11.9% (active).

In the case of `O=C(NCCCNc1cc(-c2cn(-c3ccccc3)nc2-c2cccc(O)c2)ccn1)c1ccccc1`, the growth is 46% in the experiment on NCI-H23 lung; 54.9% in the experiment on NCI-H226 lung; 75.2% with NCI-H322M lung; 47% in the experiment on HOP-62 NSCLC; 30.4% in the experiment with NCI-H460 lung; 49.8% with HOP-92 NSCLC. The growth is 7.01% (active) in the experiment on NCI-H522 lung; 21% with A549/ATCC NSCLC; -29.8% (active) with 786-0 renal; 49.7% in the experiment with DU-145 prostate; -4.2% (active) in the experiment on K-562 leukemia; -5.89% (active) with MALME-3M melanoma. Further, the growth is -6.57% (active) with MDA-MB-231 breast; 24% with RXF 393 renal; 44.1% with SF-268 CNS; 12% in the experiment with SF-295 CNS; 27.3% in the experiment with SF-539 CNS; -49.2% (active) with UACC-257 melanoma. Further, the growth in the experiment on M14 melanoma was 3.42% (active).
